Test results: PubChem BioAssay AID777 (Sanford-Burnham Center for Chemical Genomics, 2007)
Screen size: about 96,000 compounds; about 19,000 (20%) were called active.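 The calls were made as follows: active = blocking of liver enzyme CYP2C9 beyond about 50% at 5 µM (limit read from the data); inactive = the rest.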 A selection follows.

molecular target: Cytochrome P450 2C9 (Homo sapiens) (UniProt P11712); assay: blockers of cytochrome P450 2C9 activity – biochemical, luminescence, ADME assay, primary screen (AID 777); conditions: CYP2C9 Supersomes, luciferin-H conversion, at 5 µM, active compounds read high
Sequence (P11712 whole entry, looked up): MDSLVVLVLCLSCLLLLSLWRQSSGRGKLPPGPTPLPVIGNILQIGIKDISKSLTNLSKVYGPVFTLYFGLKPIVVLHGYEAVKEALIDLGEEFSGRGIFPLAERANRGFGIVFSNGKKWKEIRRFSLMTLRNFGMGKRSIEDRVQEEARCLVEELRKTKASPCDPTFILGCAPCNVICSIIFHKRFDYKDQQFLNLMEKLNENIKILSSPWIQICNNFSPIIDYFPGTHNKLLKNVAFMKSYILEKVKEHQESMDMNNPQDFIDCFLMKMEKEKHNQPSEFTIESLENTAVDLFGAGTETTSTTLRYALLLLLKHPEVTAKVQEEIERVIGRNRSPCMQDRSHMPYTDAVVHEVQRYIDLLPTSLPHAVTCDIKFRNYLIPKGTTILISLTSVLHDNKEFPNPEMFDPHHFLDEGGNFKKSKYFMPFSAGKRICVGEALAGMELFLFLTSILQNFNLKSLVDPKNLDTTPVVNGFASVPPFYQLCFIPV

Compound | inhibition
CN(C)c1cc(N)c2ccccc2n1 (tested in a mixture with another compound) | -21.6% (inactive)
O=c1c2ccccc2nnn1CSc1nc2sc3c(c2c(=O)n1CC1CCCO1)CCC3 (stereo not drawn) | 84.8% (active)
Cn1c(=O)cc(SCC(=O)N2CCCC2)c2cc(Cl)ccc21 | 0.1% (inactive)
Cc1ccc(-n2c(SCC(=O)Nc3ccc4c(c3)OCO4)nnc2-c2ccoc2C)cc1 | -13.4% (inactive)
NS(=O)(=O)c1cccnc1Nc1cccc(Cl)c1 | 5.6% (inactive)
Cc1ccc(S(=O)(=O)N2CCC(C(=O)N[C@@H](C)C(=O)NCc3ccccc3)CC2)cc1 | -9.2% (inactive)
O=C(NCc1ccco1)C1CCCN(S(=O)(=O)c2ccccc2)C1 (stereo not drawn) | 30.4% (inactive)
N#Cc1c(/N=C/N2CCCC2)oc(-c2ccccc2)c1-c1ccccc1 | 79.9% (active)
O=C(Cn1nnc(-c2ccc(CN3CCOCC3)cc2)n1)NC1CCCCC1 | 25.3% (inactive)
O=c1ccc2cc(S(=O)(=O)N3CCN(c4ccccc4)CC3)ccc2o1 | 5.5% (inactive)
CC(=O)c1cc(C#N)c(SCC(=O)C(C)(C)C)nc1C | 22.5% (inactive)
Cc1ccc(-c2noc(CSc3nnc(-c4ccccc4)n3C)n2)cc1 | 88.3% (active)
Cc1ccc2c(c1)c1ncn(CCC3=CCCCC3)c(=O)c1n2C | 87.4% (active)
CC(C)CCn1c(CN(C)Cc2ccccc2)nc2c1c(=O)n(C)c(=O)n2C | 95.6% (active)
Cc1ccc(CN2C(=O)CCC2C(=O)NCCCN2CCCCC2C)cc1 (stereo not drawn) | 0% (inactive)
COC(=O)c1sccc1-n1cccc1C(=O)C(=O)N1CCCCC1 | 7.3% (inactive)
O=C(O)CN1C(=O)CC(Cc2ccccc2)C1=O (stereo not drawn) | 7.4% (inactive)
Cc1ccc(NC(=S)NC2CCCC2)cc1 | 29.5% (inactive)
CCCc1nc2scc(-c3ccc(C)cc3)c2c(=O)n1N | 27.6% (inactive)
CN1CCN(S(=O)(=O)c2ccc(NC(=O)C3CCCO3)cc2)CC1 (stereo not drawn) | 60% (active)
CCc1ccc(CNC(=O)C2CCCN(c3nc4ccccc4o3)C2)cc1 (stereo not drawn) | 45% (inactive)
COc1ccc(O)c(C(=O)c2cnc3onc(C(C)C)c3c2)c1 | 96.6% (active)
Cc1ccc(NC(=O)N2CCC(c3nc4c(nnn4Cc4c(F)cccc4Cl)c(=O)[nH]3)CC2)cc1 | 87.7% (active)
COC(=O)c1ccc(NCC(=O)c2ccccc2)cc1 | 48.7% (inactive)
C/C(=N\NC(=O)Cc1ccc(Cl)cc1)c1ccccn1 | 32.4% (inactive)

Compound | inhibition
O=C(Oc1ccc2c(c1)CCC2)N1CCOCC1 | 0.4% (inactive)
CN1CCN(CC(O)COCc2ccc3c(c2)OCO3)CC1 (stereo not drawn) | -13.3% (inactive)
O=S(=O)(c1cccc(S(=O)(=O)N2CCC(n3nnc4ccccc43)CC2)c1)N1CCCCC1 | 88.3% (active)
Cc1ccn2cc(-c3nonc3C)cc2c1 | 15.3% (inactive)
COc1ccc(OCC(=O)OCCN(C)C)cc1 | -12.1% (inactive)
O=C(O)C1CCCCC1C(=O)Nc1ccc(Cl)cc1 (stereo not drawn) | 9.3% (inactive)
O=C1c2ccccc2C(=O)N1c1ccccc1S(=O)C(F)(F)F (stereo not drawn) | -4% (inactive)
CCCS(=O)(=O)N1CCCC(C(=O)NCc2ccco2)C1 (stereo not drawn) | 0.9% (inactive)
CCN(CC)CCN1C(=O)C(=O)/C(=C(/O)c2ccc(OC)c(OC)c2)C1c1ccccn1 (stereo not drawn) | -10.7% (inactive)
O=C(OC(C(=O)NC1CCCC1)c1ccc(F)cc1)c1ccno1 (stereo not drawn) | 13.9% (inactive)
CCCOc1ccc(N2CC(C(=O)Nc3ccccn3)CC2=O)cc1 (stereo not drawn) | 8.9% (inactive)
Cc1ccc(-c2cc(C(=O)N/N=C/C=C/c3ccco3)c3ccccc3n2)cc1C | 34% (inactive)
CC1=NCCN1S(=O)(=O)c1ccc(Br)c(C)c1 | -80.5% (inactive)
O=S(=O)(Nc1ccc(Oc2ncccn2)c(Cl)c1)c1ccc(F)cc1 | 99.7% (active)
COc1ccc(NC(=O)Cn2c(-c3ccc(OC)cc3)cn(-c3ccc(C)cc3)c2=O)cc1 | 10% (inactive)
COc1ccc(OC)c(NC(=O)Cn2c(=O)oc3ccccc32)c1 | 26.9% (inactive)
CC(C)Cc1cc(C(=O)Nc2cc(Br)ccc2O)no1 | 18.1% (inactive)
Cc1ccc(-c2noc(CC(c3ccccc3)c3ccccc3)n2)cc1 | 55.2% (active)
CC(C)c1ccc(NC(=O)CCN2C(=O)c3ccc([N+](=O)[O-])cc3C2=O)cc1 | 14.3% (inactive)
CC(C)(C)NC(=O)COc1ccc(CNc2ccc3[nH]c(=O)[nH]c3c2)cc1 | 31.4% (inactive)
CCn1cc(C(=O)NCC2CCCO2)c(=O)c2cc(S(=O)(=O)N3CCCCC3)ccc21 (stereo not drawn) | 44% (inactive)
COc1cc(/C=N\NC(=O)C2C(=O)NCC2c2ccccc2)cc(OC)c1O (stereo not drawn) | -9.3% (inactive)
O=C(NCCc1ccco1)c1nn(Cc2ccccc2)c(=O)c2ccccc12 | 7.4% (inactive)
CC(Oc1ccc(Cl)cc1)C(=O)OCC(=O)Nc1ncc(Cl)cc1Cl (stereo not drawn) | -20.7% (inactive)
CC(C)c1ccc(-c2nn[nH]n2)cc1 | 9.2% (inactive)

Compound | inhibition
Cc1nc2ccccc2c2oc(C(=O)NCCCN3CCC(C)CC3)cc12 | 7.6% (inactive)
COc1ccc(CCN(Cc2cc3cccc(C)c3[nH]c2=O)C(=O)N2CCCC2)cc1OC | 32.5% (inactive)
Cc1ccc(-c2noc(-c3ccccc3C(=O)NCC3CCCO3)n2)cc1 (stereo not drawn) | 70.8% (active)
COCc1cc(C(C)=O)ccc1OC | -37.2% (inactive)
Cc1ccc(N2C(=O)C3C(c4ccccc4)(C2=O)C3(c2ccccc2)c2ccccc2)cc1 (stereo not drawn) | 28.1% (inactive)
CS(=O)(=O)N(CC(=O)N1CCN(c2cccc(Cl)c2)CC1)c1ccccc1 | 54.7% (active)
N#CC1=C(N)Oc2cc(O)ccc2C1C1CCCCC1 (stereo not drawn) | 44.8% (inactive)
COc1cccc2sc(Nc3nc(C)c(C(C)=O)s3)nc12 | 64.5% (active)
CCOC(=O)CSc1nnc(CNC(=O)c2cccs2)n1-c1ccccc1 | -10.4% (inactive)
CC1CCC(N2CC(=O)N(Cc3ccc4c(c3)OCO4)C(c3ccc(F)cc3)C2=O)CC1 (stereo not drawn) | 39.6% (inactive)
COc1cc(C2C(C(=O)c3sc(C)nc3C)=C(O)C(=O)N2CCN(C)C)cc(OC)c1OC (stereo not drawn) | 79% (active)
NC(=O)C1CCN(C(=O)c2ccc(-c3ccccc3)cc2)CC1 | -10.3% (inactive)
O=C(CCS(=O)(=O)c1cccc2nsnc12)N1CCN(c2ccccc2F)CC1 | -136% (inactive)
CNC(=O)NCCN1CCCC1=O | 35.9% (inactive)
CCn1c(COc2ccccc2)nnc1SCC(=O)Nc1ccc2c(c1)OCCO2 | 6.8% (inactive)
CCc1c(O)nc(SCC(=O)Nc2ccccc2)n(C(C)CC)c1=O (stereo not drawn) | 11.7% (inactive)
C=CCNC(=O)c1ccc(C)c(Br)c1 | -17.9% (inactive)
O=C(CSc1nc(C2CC2)nc2ccccc12)Nc1ccc2c(c1)OCCO2 | 40.1% (inactive)
COc1ccc(C)cc1NC(=O)CSc1nc(SC)ns1 | -3.2% (inactive)
COc1cccc(OC)c1OCCN1CCN(C(=O)c2ccco2)CC1 | -24.9% (inactive)
COc1ccc(/C(O)=C2\C(=O)C(=O)N(Cc3ccco3)C2c2ccc(OC)cc2OC)cc1 (stereo not drawn) | 21.7% (inactive)
Cc1cc(C(=O)OCC(=O)Nc2ccc(F)c(F)c2)c(C)o1 | 61.2% (active)
CCOC(=O)C(=O)Nc1nc(-c2ccccc2)c(CC)s1 | 2.4% (inactive)
NC(=O)Cn1c(=O)oc2ccccc21 | -13.8% (inactive)
CCN(Cc1ccncc1)C(=O)c1cccc(S(=O)(=O)N2CCOCC2)c1 | 94.8% (active)

Compound | inhibition
CC(C)OC(=O)C(C#N)c1nc2ccccc2nc1N1CCN(Cc2ccccc2)CC1 (stereo not drawn) | 62.6% (active)
CC(=O)Nc1ccc(S(=O)(=O)N2CCSCC2)cc1 | 14% (inactive)
CCOC(=O)Nc1ccc(S(=O)(=O)N(C)C(C)C)cc1 | 32% (inactive)
O=C(CCl)NNc1cccc(Cl)n1 | 10.1% (inactive)
O=C(CN1C(=O)C2C3C=CC(C3)C2C1=O)NCC1COc2ccccc2O1 (stereo not drawn) | -1.1% (inactive)
COc1cc(/C=N/NC(=O)Nc2ccccc2)ccc1OCCOc1ccccc1C | 11.2% (inactive)
COc1ccc(OC)c(NC(=O)c2cnn(-c3ccccc3Cl)c2NC(=O)c2ccco2)c1 | 24.5% (inactive)
CC(=O)Cc1nsc(NC(=O)c2csc3c2CCCC3)n1 | 30% (inactive)
Cn1c(COc2ccc(Cl)cc2)nc2ccccc2c1=O | 43.9% (inactive)
O=S(=O)(Nc1nccs1)c1ccc2c(c1)OCCO2 | -23.3% (inactive)
Cc1c2cn[nH]c(=O)c2c(C)n1Cc1ccc(F)cc1 | 6.2% (inactive)
COc1ccc(C(=O)CN2C(=O)NC(C)(c3ccc(C)cc3)C2=O)cc1OC (stereo not drawn) | 17.2% (inactive)
O=C(NC1CCCCC1)C1CC(=O)N(CCc2ccccc2)C1 (stereo not drawn) | -4.8% (inactive)
O=C(Nc1nncs1)c1ccccc1NS(=O)(=O)c1cccs1 | 76.4% (active)
Cc1nc2ccccc2c2oc(C(=O)NCC3CCCO3)cc12 (stereo not drawn) | 0.9% (inactive)
O=C(c1cccc(N2CCCC2=O)c1)N1CCOCC1 | 5.6% (inactive)
Cc1onc(-c2c(Cl)cccc2Cl)c1C(=O)c1c[nH]c(C(=O)NC2CC2)c1 | 7.6% (inactive)
CCNS(=O)(=O)c1ccc(NC(=O)Nc2cccc(C(F)(F)F)c2)cc1 | 34.1% (inactive)
CC(=O)c1c(N2CCOCC2)nc(=S)n(-c2cc(C)ccc2C)c1C | -8.6% (inactive)
COC(=O)c1c(-c2ccc(C)cc2)csc1N | 31.9% (inactive)
Cc1cccc2cc(CN(Cc3ccc4c(c3)OCO4)Cc3nnnn3C3CCCC3)c(=O)[nH]c12 | 38.4% (inactive)
Cc1nc(-c2ccc(NC(=O)c3cccs3)cc2)cs1 | 20.2% (inactive)
CCOC(=O)CSc1nncc2ccc(OC)c(OC)c12 | 4.3% (inactive)
